Screening data: PubChem BioAssay, NMMLSC
LAP4-GFP MLPCN = yeast TOR pathway LAP4-GFP modulation | GFP response vs DMSO, % at 10 µM | hit rate 0.34% among 320,000 | S. cerevisiae LAP4-GFP multiplex, flow cytometry GFP, 3 h; median GFP as percent of DMSO wells;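 active = GFP response vs DMSO above a set limit, about the screen mean plus 3 SD, cut at about 150% in these data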
AGP1 TOR yeast = alters AGP1-GFP fluorescence in TOR pathway yeast screen; S. cerevisiae AGP1-GFP multiplex flow cytometry, 3 h; GFP as percent of DMSO wells; GFP response vs DMSO, % at 10 µM; hit rate 0.02% among 320,000; AID 2066;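 active = GFP response relative to DMSO above a set limit, near screen average plus 3 SD, cut at about 150% in these data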;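 also: median GFP channel fluorescence of the gated AGP1 strain per well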
MEP2 TOR yeast = alters MEP2-GFP fluorescence in TOR pathway yeast screen; S. cerevisiae MEP2-GFP strain, flow cytometry GFP, 3 h; 100% = DMSO control level; GFP response vs DMSO, % at 10 µM; hit rate 0.51% among 330,000; AID 2016;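 active = GFP response versus DMSO above a set limit, roughly screen mean plus 3 SD, cut at about 180% in these data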;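 also: median GFP fluorescence of the barcode-gated MEP2-GFP cells per well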
Efflux pump mplx = blocks antifungal efflux pumps in multiplex yeast assay; S. cerevisiae Candida pump triplex, Nile Red efflux; inhibition, % at 10 µM; hit rate 0.44% among 330,000; AID 485275;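 active = plate passing quality check with inhibition over a set limit, or well fluorescence over plate mean plus 4 SD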;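 also: Nile Red retained in pooled yeast measured as flow cytometry median fluorescence; 0% = buffer negative control and 100% = Enniatin B positive control; higher means more Nile Red kept so more efflux inhibition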
CIT2-GFP yeast = modulators of TOR pathway CIT2-GFP in S. cerevisiae; S. cerevisiae CIT2-GFP strain, flow cytometry, 3 h; 100 means same as DMSO wells; GFP response vs DMSO, % at 10 µM; hit rate 0.065% among 320,000; AID 2029;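 active = GFP response relative to DMSO above a set limit, near the screen mean plus 3 SD, cut at about 150% in these data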;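 also: ratio of well median GFP fluorescence to mean of DMSO wells on the plate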
RPL19A TOR yeast = modulators of TOR pathway RPL19A-GFP in S. cerevisiae; S. cerevisiae RPL19A-GFP strain, flow cytometry, 3 h; hits give low values; percent response vs DMSO, % at 10 µM; hit rate 0.3% among 330,000; AID 2025;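 active = percent response vs DMSO below 50%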;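 also: median channel GFP fluorescence of the barcoded RPL19A-GFP strain; ratio of sample median GFP to plate DMSO average so 100% = DMSO; lower means less RPL19A-GFP as with rapamycin TOR inhibition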
LAP4 cherry2 = yeast LAP4-GFP modulation, second cherry pick; shares compounds with LAP4-GFP MLPCN; S. cerevisiae LAP4-GFP strain, flow cytometry GFP, 3 h; GFP response vs DMSO, % at 10 µM; hit rate 20% among 590; AID 2621;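 active = GFP signal as percent of the solvent control above about 150%, meaning raised reporter expression, limit read from the data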;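 also: ratio of well median GFP fluorescence to plate DMSO mean so 100% = DMSO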
MEP2 cherry2 = yeast MEP2-GFP modulation, second cherry pick; shares compounds with LAP4-GFP MLPCN; S. cerevisiae MEP2-GFP strain, flow cytometry GFP, 3 h; GFP response vs DMSO, % at 10 µM; hit rate 10% among 590; AID 2622;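 active = GFP signal above 150% of the solvent control wells, that is a rise of more than half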;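 also: median channel GFP fluorescence of all gated yeast cells per well; ratio of median GFP to plate DMSO average so 100% = DMSO level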
RPL19A-GFP pick2 = second confirmation of modulators of TOR reporter RPL19A-GFP in yeast; shares compounds with LAP4-GFP MLPCN; S. cerevisiae RPL19A-GFP strain, flow cytometry GFP, 3 h; hits give low values; 100% means same as DMSO wells; GFP response vs DMSO, % at 10 µM; hit rate 3% among 590; AID 2623;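 active = under 65% GFP response relative to DMSO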;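 also: median GFP channel fluorescence per well over the all cells gate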
CIT2 GFP CP2 = second confirmation of modulators of TOR reporter CIT2-GFP in yeast; hit rate 8% among 590; GFP response vs DMSO, % at 10 µM; S. cerevisiae CIT2-GFP strain, flow cytometry GFP, 3 h; DMSO control wells read 100%; AID 2624; shares compounds with LAP4-GFP MLPCN;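 active = GFP response vs DMSO above about 150%, limit read from the data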;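 also: median green fluorescence per well over all gated yeast cells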
AGP1-GFP pick2 = yeast AGP1-GFP TOR reporter modulation, second cherry pick; AID 2643; percent response vs DMSO, % at 10 µM; S. cerevisiae AGP1-GFP strain, flow cytometry GFP, 3 h; 590 tested, under 10 active; shares compounds with LAP4-GFP MLPCN;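 active = over 150 percent of DMSO response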;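 also: median GFP channel fluorescence over all cells without mother daughter split; sample median GFP divided by mean DMSO control so 100% equals DMSO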
Yeast autofluor = counter-screen for compound autofluorescence in yeast s288c cells; S. cerevisiae s288c, 520 nm autofluorescence, flow cytometry, 3 h; hits give high values; zero means same as solvent-only cells; fluorescence change (kMESF span) at 33 µM; shares compounds with LAP4-GFP MLPCN; 610 tested, under 10 active;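 active = fluorescence span over the dose series, or activity score, above about 33, limit read from the data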
Starred values were filed as active, the others as inactive; · = no result given; + = active, no number. A selection: hits, their analogues and other compounds. The true share with any hit is near 1.3%.

SMILES	LAP4-GFP MLPCN	AGP1 TOR yeast	MEP2 TOR yeast	Efflux pump mplx	CIT2-GFP yeast	RPL19A TOR yeast	LAP4 cherry2	MEP2 cherry2	RPL19A-GFP pick2	CIT2 GFP CP2	AGP1-GFP pick2	Yeast autofluor
CC(C)c1cc(-c2cc(-c3ccc(Cl)cc3)on2)nc(NCC2CC2)n1	126	86	99	0	93	96	·	·	·	·	·	·
Cc1ccc(OCC(=O)N2CC(C)CC(C)C2)c([N+](=O)[O-])n1 (configuration not stated)	92	97	102	0	118	100	·	·	·	·	·	·
Cc1cccc(NC(=O)COC(=O)C2C3CC4OC(=O)C2C4C3)c1C (configuration not stated)	100	100	93	0	103	99	·	·	·	·	·	·
Cc1ccccc1N1C(=O)C(Cl)=C(N2CCN(c3ccccc3)CC2)C1=O	105	·	100	0	94	100	·	·	·	·	·	0.1
COc1cccc2cc(-c3nc4ccccc4o3)c(=O)oc12	114	67	103	0	85	56	105	102	60*	98	65	0.71
Cc1ccccc1N=Nc1ccc(O)c2ncccc12	178*	101	103	0	99	97	216*	123	102	156*	105	0.3
Cc1ccc(CN2C(=O)[C@H]3Cc4c([nH]c5ccccc45)C(C)(C)N3C2=O)cc1	156*	93	98	0	87	104	103	102	98	102	96	·
CCn1c(SCC(=O)NC2CCCC2)nnc1C(C)C	103	99	107	1	107	101	·	·	·	·	·	·
CCCCOP(=O)(c1ccc(N(C)C)cc1)C(Nc1ccccc1)c1ccccc1 (configuration not stated)	94	101	100	0	102	101	·	·	·	·	·	·
O=C(NCCC(=O)N(Cc1ccco1)Cc1cccs1)c1ccc(Br)cc1	109	98	110	0	96	97	·	·	·	·	·	·
O=C(COC(=O)/C=C/c1cccc(F)c1)NC(=O)NC1CCCC1	164*	99	87	0	87	76	104	103	99	103	98	·
COc1ccc(OC)c(N=c2ssnc2Cl)c1	131	92	92	0	82	92	·	·	·	·	·	·
Cc1ccc(NC(=O)[C@H](C)NC(=O)C2CCN(C(=O)[C@@H](N)CC(C)C)CC2)cc1	100	105	110	0	100	106	·	·	·	·	·	·
Cc1ccc(CN=C2NC(=O)C(CC(=O)NCCc3ccccc3)S2)cc1 (configuration not stated)	105	105	96	0	97	100	·	·	·	·	·	·
Cc1c(NC2=C(Cl)C(=O)N(c3ccccc3Cl)C2=O)c(=O)n(-c2ccccc2)n1C	90	105	101	0	107	103	·	·	·	·	·	0.1
